Experiment [1] is described as follows: optical density shifts of acrAB sulA E. coli – strain DRC41, OD650, 48 h, E. coli filamentation inducer project, primary screen (AID 1152).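 Note: E. coli MC1000 strain DRC41 lacking acrAB efflux pump and sulA.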 To be noted: higher = more signal, called active from +8 up or from −8 down.
Experiment [2] can be described thus: probe aLefty1 binding on compound microarray – biochemical, small-molecule microarray, 635/667 nm fluorescence, primary screen (AID 1153).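 Note: score merges spot fluorescence with signal-to-noise ratio from the scanned slide images.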 To be noted: higher = more signal.
Experiment [3] in a line: plasmodial surface anion channel blockers, osmotic lysis – cell-based, P. falciparum Indochina, OD700, 1 h, primary screen (AID 1154). To be noted: P. falciparum Indochina infected RBC osmotic lysis, higher = more signal, called active from +8 up or from −8 down.
Experiment [4] in a line: plasmodial surface anion channel blockers, osmotic lysis – cell-based, P. falciparum Indochina, OD700, 2 h, primary screen (AID 1155).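 Note: lysis reports solute entry through the parasite surface anion channel PSAC.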 To be noted: P. falciparum Indochina infected erythrocytes, higher = more signal, called active from +8 up or from −8 down.
A short description of experiment [5]: changes in parasitized red cell lysis, either direction – P. falciparum Indochina, OD700, 3 h, PSAC antagonist project, primary screen (AID 1156). To be noted: P. falciparum-infected erythrocytes, osmotic lysis, higher = more signal, called active from +8 up or from −8 down.
A short description of experiment [6]: plasmodial surface anion channel blockers, osmotic lysis – cell-based, P. falciparum Indochina, OD700, 18 h, primary screen (AID 1157). To be noted: P. falciparum Indochina infected erythrocytes, osmotic lysis OD700, 18 h; higher = more signal, called active from +8 up or from −8 down.
Experiment [7] is described as follows: S6 kinase pathway phospho-S6 level changes – cell-based, A549, cytoblot, luminescence, serum-stimulated, primary screen (AID 1158).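 Note: serum-stimulated A549 lung adenocarcinoma cells; signal is phosphorylated S6 detected by cytoblot immunostaining with HRP secondary.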 To be noted: 5 h, higher = more signal.
The target of experiment [8] is NADPH oxidase 2 (Homo sapiens) (UniProt P04839). Description: compounds shifting NOX2 Amplex Red fluorescence – cell-based, HEK293-NOX2, PMA-stimulated, NOX inhibitor project, primary screen (AID 1159). Note: test concentration not given here. To be noted: 45 min, higher = more signal, called active from +8 up or from −8 down.
In experiment [9] the target is NADPH oxidase 4 (Homo sapiens) (UniProt Q9NPH5). As to the kind of experiment: compounds shifting NOX4 Amplex Red fluorescence – cell-based, HEK293-NOX4, tetracycline-induced, NOX inhibitor project, primary screen (AID 1160). To be noted: HEK293-NOX4, Amplex Red H2O2 fluorescence, 45 min; higher = more signal, called active from +8 up or from −8 down.
For experiment [10], the target named is NADPH oxidase 5 (Homo sapiens) (UniProt Q96PH1). Description: compounds shifting NOX5 Amplex Red fluorescence – cell-based, HEK293-NOX5, NOX inhibitor project, primary screen (AID 1161). To be noted: HEK293-NOX5, ionomycin, 45 min, higher = more signal.
Experiment [11] can be described thus: compound effects on lung adenocarcinoma cell viability – A549, calcein-AM fluorescence, 48 h, basal, profiling panel (AID 1162). Note: test concentration not given here. To be noted: higher = more signal.
Experiment [12] can be described thus: compound effects on differentiated 3T3-L1 adipocyte viability – cell-based, 3T3-L1 adipocytes, calcein-AM fluorescence, 48 h, basal, profiling panel (AID 1163). Note: test concentration not given here. To be noted: 3T3-L1 adipocytes viability, higher = more signal.
A short description of experiment [13]: compound effects on hepatocellular carcinoma cell viability – HepG2, calcein-AM fluorescence, 48 h, basal, profiling panel (AID 1164). Note: test concentration not given here. To be noted: higher = more signal.
The nature of experiment [14]: compound effects on multiple myeloma cell viability – MM1S, calcein-AM fluorescence, 48 h, basal, profiling panel (AID 1165).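 Note: viability of MM1S multiple myeloma cells under basal unstimulated conditions; test concentration not given here.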 To be noted: higher = more signal.
A short description of experiment [15]: calcein-AM signal in unstimulated myeloma cells – cell-based, calcein-AM fluorescence, 48 h, PK04 Diversity Set, profiling panel (AID 1166).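 Note: cells grown under basal conditions without added stimulus; test concentration not given here.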 To be noted: RPMI8226 myeloma viability, higher = more signal.
A short description of experiment [16]: JC-1 mitochondrial signal, unstimulated HepG2 cells – cell-based, JC-1 fluorescence, 24 h, 100 nL compound, profiling panel (AID 1167). Note: test concentration not given here. To be noted: HepG2 mitochondrial potential, higher = more signal.
Experiment [17] is described as follows: JC-1 mitochondrial signal, unstimulated adipocytes – cell-based, JC-1 fluorescence, 3T3-L1 adipocytes, 24 h, 100 nL compound, profiling panel (AID 1168). Note: test concentration not given here. To be noted: JC-1 mitochondrial fluorescence, higher = more signal, called active from +8 up or from −8 down.
Experiment [18] can be described thus: JC-1 mitochondrial signal, unstimulated myeloma cells – cell-based, JC-1 fluorescence, RPMI8226, 24 h, 100 nL compound, profiling panel (AID 1169). Note: test concentration not given here. To be noted: JC-1 mitochondrial potential fluorescence, higher = more signal.
Experiment [19] is described as follows: JC-1 mitochondrial signal, unstimulated MM1S myeloma – cell-based, JC-1 fluorescence, 24 h, 100 nL compound, profiling panel (AID 1170). Note: test concentration not given here. To be noted: MM1S mitochondrial potential, higher = more signal.
Experiment [20] is described as follows: resazurin metabolic signal in A549 cells – cell-based, resazurin fluorescence, 24 h, PK04 Diversity Set, profiling panel (AID 1171). Note: test concentration not given here. To be noted: A549 viability, higher = more signal, called active from +8 up or from −8 down. (The colour change of resazurin is a common sign of viable cells or microbes.)

Active and inactive are the calls of the source.

NADPH oxidase 2 (Homo sapiens), sequence (P04839 whole entry, looked up): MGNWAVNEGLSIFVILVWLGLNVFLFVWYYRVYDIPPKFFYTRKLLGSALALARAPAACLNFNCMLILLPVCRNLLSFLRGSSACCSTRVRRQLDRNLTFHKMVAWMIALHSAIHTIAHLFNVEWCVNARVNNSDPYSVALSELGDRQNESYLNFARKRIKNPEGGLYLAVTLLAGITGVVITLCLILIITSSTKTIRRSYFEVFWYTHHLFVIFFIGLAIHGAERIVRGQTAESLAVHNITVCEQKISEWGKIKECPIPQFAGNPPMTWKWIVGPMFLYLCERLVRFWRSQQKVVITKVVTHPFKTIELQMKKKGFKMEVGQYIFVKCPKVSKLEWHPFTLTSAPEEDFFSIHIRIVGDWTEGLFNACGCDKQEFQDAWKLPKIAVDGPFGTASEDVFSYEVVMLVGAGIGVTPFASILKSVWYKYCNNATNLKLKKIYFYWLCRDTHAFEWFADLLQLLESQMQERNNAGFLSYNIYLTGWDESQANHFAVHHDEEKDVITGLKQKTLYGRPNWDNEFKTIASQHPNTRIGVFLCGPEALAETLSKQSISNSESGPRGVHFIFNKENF
NADPH oxidase 4 (Homo sapiens), sequence (Q9NPH5 whole entry, looked up): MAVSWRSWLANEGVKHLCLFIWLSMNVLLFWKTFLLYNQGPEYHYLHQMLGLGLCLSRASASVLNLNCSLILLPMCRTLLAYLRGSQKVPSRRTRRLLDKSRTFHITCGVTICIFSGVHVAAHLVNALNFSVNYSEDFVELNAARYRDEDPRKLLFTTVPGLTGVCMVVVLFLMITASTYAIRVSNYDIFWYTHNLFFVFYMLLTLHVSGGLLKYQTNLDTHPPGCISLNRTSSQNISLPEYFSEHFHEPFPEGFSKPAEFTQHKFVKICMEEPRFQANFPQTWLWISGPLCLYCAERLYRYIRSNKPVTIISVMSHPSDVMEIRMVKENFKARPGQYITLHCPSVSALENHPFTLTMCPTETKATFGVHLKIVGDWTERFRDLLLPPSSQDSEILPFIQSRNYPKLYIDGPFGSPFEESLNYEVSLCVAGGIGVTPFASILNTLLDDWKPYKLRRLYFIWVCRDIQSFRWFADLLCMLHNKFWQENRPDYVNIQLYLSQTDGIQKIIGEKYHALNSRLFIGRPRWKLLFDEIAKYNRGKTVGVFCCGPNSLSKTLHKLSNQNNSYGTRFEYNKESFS
NADPH oxidase 5 (Homo sapiens), sequence (Q96PH1 whole entry, looked up): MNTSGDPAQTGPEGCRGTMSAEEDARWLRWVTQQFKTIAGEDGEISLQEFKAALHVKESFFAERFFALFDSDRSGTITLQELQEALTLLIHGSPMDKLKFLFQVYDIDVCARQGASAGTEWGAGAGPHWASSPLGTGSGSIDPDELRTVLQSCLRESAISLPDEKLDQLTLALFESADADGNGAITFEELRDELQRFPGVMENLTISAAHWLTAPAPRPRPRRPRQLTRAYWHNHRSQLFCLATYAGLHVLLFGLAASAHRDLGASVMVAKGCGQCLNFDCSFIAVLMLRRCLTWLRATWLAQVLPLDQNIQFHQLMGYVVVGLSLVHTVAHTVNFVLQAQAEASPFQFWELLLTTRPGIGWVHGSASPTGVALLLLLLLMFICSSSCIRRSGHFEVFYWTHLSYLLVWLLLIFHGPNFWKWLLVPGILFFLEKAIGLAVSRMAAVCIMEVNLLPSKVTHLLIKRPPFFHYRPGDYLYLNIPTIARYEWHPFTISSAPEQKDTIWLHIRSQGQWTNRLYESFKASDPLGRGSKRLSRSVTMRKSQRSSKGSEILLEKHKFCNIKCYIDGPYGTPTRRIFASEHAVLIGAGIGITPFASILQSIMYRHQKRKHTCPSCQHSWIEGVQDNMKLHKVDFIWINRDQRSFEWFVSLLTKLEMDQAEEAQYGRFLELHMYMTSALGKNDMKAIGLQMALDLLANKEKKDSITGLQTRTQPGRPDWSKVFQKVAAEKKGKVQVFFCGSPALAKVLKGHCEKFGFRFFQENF

In the case of `CC(C)=CCCC(C)=CCON=C1C[C@@H](O)[C@@H](O)[C@@H]2[C@@H]3C(=O)N(C4CCCCC4)C(=O)[C@@H]3CC[C@@H]12`, the z-score was -0.734 (inactive) in experiment [1]; 2.18 (inactive) in experiment [3]; 0.677 (inactive) in experiment [4]; -0.25 (inactive) in experiment [5]; 0.525 (inactive) in experiment [6]; -0.367 in experiment [7]. Also, the z-score in [8] is 0.606 (inactive); in [9], 0.435 (inactive); in [10], -0.18; in experiment [11] it was -0.972; in experiment [12] it was -0.345; in experiment [13] it was -1.14. The z-score in experiment [14] was -2.39; in experiment [15], -1.36; in experiment [16], -1.64; in experiment [17], -1.22 (inactive); in experiment [18] it was -0.258; in experiment [19], -0.859. In experiment [20], the z-score is 0.023 (inactive). In addition, the composite z-score in experiment [2] was -0.147.
`CON=C1[C@H]2CCn3c(=O)n(-c4ccccc4)c(=O)n3[C@H]2[C@H](O)[C@@H]2O[C@H]12`: the z-score in experiment [1] is -1.04 (inactive); in experiment [3], -0.713 (inactive); in [4], -1.53 (inactive); in experiment [5] it was -0.801 (inactive); in experiment [6], -1.77 (inactive); in experiment [7], 1.56. In addition, the z-score in [8] was 0.0197 (inactive); in experiment [9] it was 0.3 (inactive); in experiment [10] it was 1.26; in experiment [11], 0.828; in experiment [12], 0.384; in experiment [13] it was 0.739. Also, the z-score is -0.211 in experiment [14]; 0.483 in experiment [15]; -1.17 in experiment [16]; 1.86 (inactive) in [17]; 0.391 in experiment [18]; 0.68 in [19]. The z-score in experiment [20] was -0.378 (inactive). Further, the composite z-score in experiment [2] is -0.108.
In the case of `C[C@@H](c1ccccc1)N1C(=O)[C@H]2[C@H]3[C@H](O)[C@H](O)CC(=NOCc4ccccc4)[C@H]3CC[C@H]2C1=O`, the z-score in experiment [1] is 0.331 (inactive); in experiment [3], 31.6 (active); in experiment [4], 6.36 (inactive); in [5], 0.321 (inactive); in [6], 1.21 (inactive); in [7] it was -0.182. In addition, the z-score in experiment [8] is -1.53 (inactive); in [9] it was 0.0357 (inactive); in experiment [10], -3.27; in experiment [11], 0.654; in [12], -0.602; in experiment [13], -0.159. Also, the z-score in experiment [14] is 0.503; in experiment [15] it was 0.13; in experiment [16] it was 0.879; in [17], 0.925 (inactive); in experiment [18] it was 0.00496; in experiment [19], -1.55. For the same compound, the z-score in experiment [20] was -0.428 (inactive). Moreover, the composite z-score in experiment [2] is -0.0518.
On to `CCOC(=O)NN=C1C[C@@H](O)[C@@H](O)[C@@H]2[C@@H]3C(=O)N([C@@H](C)c4ccccc4)C(=O)[C@@H]3CC[C@@H]12`, for which the z-score is -0.0718 (inactive) in [1]; -0.308 (inactive) in [3]; 0.0095 (inactive) in experiment [4]; -0.611 (inactive) in experiment [5]; -0.0871 (inactive) in experiment [6]; -0.25 in experiment [7]. For the same compound, the z-score in experiment [8] was -0.819 (inactive); in [9], 0.589 (inactive); in experiment [10], -0.143; in [11], 0.0669; in [12] it was -1.33; in experiment [13] it was -0.624. The z-score in experiment [14] was 0.372; in experiment [15], -0.112; in experiment [16], -0.369; in experiment [17], -0.878 (inactive); in experiment [18], -0.92; in [19] it was -0.834. For the same compound, the z-score in [20] was 0.4 (inactive). Besides, the composite z-score in [2] was -0.0523.

Source of the values: PubChem BioAssay.
